# Compounds with a hit are over-represented: about 6.3% of the library has one in this group of screens.
# VP16 counter: counter-screen for ROR gamma inhibitors: Gal4-VP16 reporter; Drosophila S2 Gal4-VP16 UAS-luciferase, luminescence, 20 h; Potency, µM (top dose mostly 53.6 µM), for the others: top-dose activity, negative = inhibition, usual class: inhibitors; 3.5% of 310,000 active;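 also: Gal4-VP16 expression switched on by copper sulfate through the metallothionein promoter; % is scaled to controls: 0 for no effect and ±100 for the full control effect; nearly all actives have a fitted effect of over 50% in size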
# ATXN viability: reduces viability in counter-screen for ATXN expression inhibitors | 0.49% of 400,000 active | Potency, µM (series often up to 56.7 µM), usual class: cytotoxic | S2 cells (HEK-293 line with an ATXN2-luciferase reporter) viability, CellTiter-Fluor protease fluorescence, 24 h | AID 651635; also: nearly all actives have a fitted effect of over 40% in size
# RORg inh: inhibitors of mouse ROR gamma transcriptional activity; 5.4% of 310,000 active; P51450; Potency, µM (titrated, usually from 53.6 µM), for the others: at the top dose activity change, negative = inhibition, hits mostly inhibitors; Drosophila S2 Gal4-RORgamma UAS-luciferase reporter, 20 h; also: % is scaled to controls: 0 for no effect and ±100 for the full control effect; nearly all actives have a fitted effect of over 60% in size
# Target sequence (P51450 whole entry, looked up, the tested form may be a part): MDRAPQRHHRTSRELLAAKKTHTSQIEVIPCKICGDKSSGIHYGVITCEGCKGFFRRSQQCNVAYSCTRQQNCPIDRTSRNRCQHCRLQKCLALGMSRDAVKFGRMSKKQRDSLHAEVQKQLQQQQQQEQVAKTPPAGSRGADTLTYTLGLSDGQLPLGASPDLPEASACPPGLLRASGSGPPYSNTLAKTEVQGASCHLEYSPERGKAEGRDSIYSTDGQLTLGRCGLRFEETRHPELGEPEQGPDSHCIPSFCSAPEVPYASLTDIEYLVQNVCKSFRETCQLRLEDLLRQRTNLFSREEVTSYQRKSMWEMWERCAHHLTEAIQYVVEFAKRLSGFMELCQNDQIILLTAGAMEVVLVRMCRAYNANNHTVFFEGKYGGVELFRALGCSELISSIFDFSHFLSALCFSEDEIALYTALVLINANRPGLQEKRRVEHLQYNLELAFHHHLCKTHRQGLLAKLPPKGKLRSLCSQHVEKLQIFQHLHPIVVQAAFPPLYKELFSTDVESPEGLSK
#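 Luminescence from a UAS-regulated Photinus luciferase reporter in stably transfected Drosophila Schneider cells is measured; decreased signal marks ROR gamma inhibition. Fusion expression is induced by 700 uM copper sulfate for 20 hr.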
# ATXN2 expr inh: reduces ATXN2 reporter expression in HEK-293 cells; HEK-293 ATXN2-luciferase reporter, luminescence, 24 h; Potency, µM (top dose mostly 57 µM), inactives show at the top dose activity change, negative = inhibition, hits mostly inhibitors; 0.72% of 360,000 active; AID 1745845; also: % is scaled to controls: 0 for no effect and ±100 for the full control effect; nearly all actives have a fitted effect of over 55% in size
#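 qHTS (up to 57 uM final) was run with 24 h compound exposure of reporter cells at 37 °C. Each well was multiplexed: SteadyGlo luminescence measured ATXN2-luciferase expression after a fluorogenic Gly-Phe-AFC viability readout (25 uM final).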
# HepG2 viability: HepG2 cytotoxicity, counter-screen for TGF-b inhibitors; Potency, µM (highest dose often 46.1 µM), for the others: top-dose activity change, negative = cytotoxicity, usual class: cytotoxic; HepG2 CAGA-GFP viability, ATP luminescence, 18 h; 0.76% of 410,000 active
#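 CellTiter-Glo luminescence gave cytotoxicity after 18 hours at 37 degrees C. The cells were HepG2 CAGA-GFP in 1% FBS DMEM, stimulated with 500 pg/mL TGF-beta after compound addition. %Activity was normalised to no-cell wells (complete cell-killing) and DMSO (no toxicity), and curves were fitted and classified.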
# TGFb inhibitor: inhibitors of TGF-b signaling; HepG2 CAGA-GFP TGF-b/SMAD3 reporter, GFP fluorescence, 18 h; TGF-beta stimulated, 500 pg/mL final; 1.2% of 410,000 active; AID 588855; Potency, µM (top dose mostly 46.1 µM), for inactives: at the top dose activity, negative = inhibition, hits mostly inhibitors; also: % is scaled to controls: 0 for no effect and ±100 for the full control effect; nearly all actives have a fitted effect of over 65% in size
#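 HEPG2 CAGA-GFP cells (1000/well, DMEM with 1% FBS) were pre-incubated 2 h at 37 degrees C, given compound by pin tool, then stimulated with TGF-beta at 500 pg/mL final for 18 h before per-cell GFP fluorescence imaging.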
# * marks the source's active call; other numbers are inactive results; i = inactive; ? = inconclusive; nt = no result given; ! = a repeat was not active. Calls follow the shape of the dose curve; as a rule, active = well fitted curve in the direction sought with a large enough effect; inconclusive = small, poorly fitted or top-dose-only effect, or another doubt; inactive = no such curve, though single readings can be large; an effect the other way counts as inactive or inconclusive. Potency is read from the fitted curve at half-maximal effect.
SMILES,VP16 counter,ATXN viability,RORg inh,ATXN2 expr inh,HepG2 viability,TGFb inhibitor
CNc1cccc2c1C(=O)c1ccccc1C2=O,-4.4%,i,-22.5%,0.0%,-11.3%,-4.5%
Cc1ccc(OCC(=O)Nc2ccc(Cl)cc2)c(-n2nc3ccccc3n2)c1,2.0%,nt,2.9%,35.5µM*,-35.6%,4.7%
CCC1(C)CC(C#N)(C#N)C(=O)NC1=O (centres undefined),nt,i,nt,16.7%,5.2%,-3.0%
COC(=O)Cc1ccc(NC(=O)c2ccc(C(C)(C)C)cc2)cc1,?,i,1.58µM*,0.794µM*,-29.8%,8.9%
Cc1ccc(Cc2c(-c3ccc(C)cc3)nc3cc(C)ccn23)cc1,nt,31.6µM*,nt,?,-70.5%,?
Cc1ccc(NC(=S)NC2CCCC2)cc1C,3.55µM*,?,2.82µM*,32.0%,-25.5%,-8.6%
COc1ccc(C(=O)Nc2ccccc2C(=O)N2CCOCC2)cc1Br,-6.0%,i,-0.1%,4.3%,-8.2%,-18.4%
COc1ccc(S(=O)(=O)NC(=O)C2(C)CCN2C(=O)CC2CCCC2)cc1 (centres undefined),nt,i,nt,6.1%,2.9%,18.1%
O=C(Cn1cc(S(=O)(=O)Cc2ccc(F)cc2)c2ccccc21)NCc1ccccc1Cl,nt,nt,nt,nt,-29.6%,0.0%
CCNC(=O)CC1C(=O)N(C)C(=S)N1NC(=O)c1ccc(Cl)cc1 (centres undefined),0.7%,i,-31.7%,-5.6%,-23.6%,-1.3%
CN(C)C(=O)c1cccc(-c2cccc(-c3nc(C(=O)NCc4ccccc4)cc4c3[C@H](CCO)N(S(=O)C(C)(C)C)C4)c2)c1 (some centres undefined),nt,?,nt,-4.8%,-0.4%,3.3%
COc1ccccc1-c1cnc(C(O)c2cc(C)ccc2C)[nH]1 (centres undefined),nt,i,nt,-3.3%,-25.0%,-8.5%
CN(C)c1ccc(C2CC(c3cccc(NS(C)(=O)=O)c3)=NN2C(=O)c2ccccc2)cc1 (centres undefined),-6.5%,i,?,-14.0%,-24.5%,0.6%
O=S(=O)(Nc1ncccn1)c1ccc(NC(=S)Nc2cccc(Cl)c2)cc1,?,nt,11.2µM*,nt,nt,nt
CCC(=O)N1CCc2cc(Br)cc(S(=O)(=O)NCCc3ccccc3)c21,nt,?,nt,-17.1%,3.9%,?
C=CCNC(=S)N(Cc1ccccc1)Cc1ccc(F)cc1,-28.2%,i,17.8µM*,-11.4%,-15.5%,-8.4%
COc1ccc(CN(C(C)=O)c2cc(C)c([N+](=O)[O-])cc2OC)cc1OC,nt,i,nt,nt,-21.5%,-4.5%
CC(=O)Nc1ccc(N=Nc2c(C)[nH]n(C(N)=S)c2=O)cc1,-0.1%,i,3.98µM*,nt,-0.9%,-6.8%
COc1cc(CN2CCC3(CCC(CNC(=O)c4ccco4)O3)CC2)ccc1O (centres undefined),nt,i,nt,nt,nt,nt
CC(C)(C)c1ccc(CN2N=Nc3ccccc3S2(=O)=O)cc1,1.58µM*,nt,23.0%,?,10.7%,-13.0%
CC(C)C[C@H](NC(=O)c1nc[nH]c1C(=O)N(C)Cc1ccccc1)C(=O)OCc1ccccc1,3.55µM*,i,-10.9%,-10.2%,-21.8%,3.9%
COc1ccc(-c2cc(C(=O)O)c(C)o2)cc1OC,0.891µM*,nt,?,nt,-14.6%,0.0%
Cc1nc(SCC(=O)Nc2ccc(Cl)cc2C(F)(F)F)[nH]c(=O)c1Cc1ccccc1,nt,i,nt,13.0%,-25.7%,?
O=C(NNC1=Nc2cccc3cccc1c23)c1ccc(Br)cc1,2µM*,i,0.708µM*,-34.4%,-12.9%,6.3%
